In all, about 320,000 compounds went through this assay and about 1,300 (0.41%) were called active. About 3% were inconclusive and are not listed. How the calls were made is not given here. Not all results are given here. Results with a measured potency or affinity are listed apart.

By inhibition is commonly meant the drop in the measured response relative to a control, in per cent.

A short description of the test: growth inhibition of non-replicating M. tuberculosis (AID 488890).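 Further: plate controls were DMSO cells for no effect and high antibiotic wells for full effect.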 The settings on record: Mycobacterium tuberculosis non-replicating, at 25 µM, stronger effect = higher value.
As for `O=C(CSc1n[nH]c(-c2ccc(S(=O)(=O)NC3CCCCC3)cc2)n1)N1CCCC1`, the inhibition worked out at 12.1%.

With `O=C(CCc1nc2ccccc2c(=O)[nH]1)NCCN1C(=O)S/C(=C\c2ccccc2Cl)C1=O`, the inhibition amounted to 7.97%.

As to `O=c1c2ccccc2n(Cc2cccc(F)c2)c(=O)n1C1CCCC1`, the inhibition came out at 7.83%.

For `CC(C)C[C@@H](CN(N=O)[C@@H](Cc1ccccc1)CN(C)N=O)N(CCc1ccccc1)N=O`, the inhibition worked out at 1.78%.

With `CCOc1ccc(N2C(=O)CC(NC3CCCCNC3=O)C2=O)cc1` (stereo unspecified), the inhibition amounted to 61.4%.

Regarding `Cc1ccccc1NC(=O)Nc1ccccn1`, the inhibition came to 1.67%.

Turning to `COc1ccc(-c2cc(C(F)(F)F)nc(-n3ccnc3C)n2)cc1`, the inhibition is 31%.

As to `O=C(COC(=O)CNS(=O)(=O)c1ccc(Br)cc1Cl)NC1CC1`, the inhibition was -8.59%.

Regarding `Cc1ccc(NC(=O)CCC(=O)c2cccs2)cc1F`, the inhibition came to 14.5%.

On to `O=C(CCC(=O)c1cccs1)NCc1ccc(Cl)cc1`, for which the inhibition was determined as 3.45%.

Turning to `Cc1ccc(NC(=O)Cc2cccs2)cc1Cl`, the inhibition came to 13.4%.

For `O=C(Nc1ccc(Cl)cc1)c1cccs1`, the inhibition was 76.6%.

Take `O=c1c2ccccc2ncn1CCCSc1ccc(Cl)cc1`: the inhibition came to 72.5%.

Take `O=C(c1ccccc1CCc1ccccc1)N1CCCC1`: the inhibition turned out to be 7.78%.

As for `CCCCC(=O)Nc1ccc(Br)cn1`, the inhibition is 6.83%.

As for `CCC(=O)Nc1ccc(Br)cn1`, the inhibition turned out to be 8.41%.

As for `CCN(C(=O)COC(=O)c1cc([N+](=O)[O-])ccc1N1CCOCC1)C1CCS(=O)(=O)C1` (stereo unspecified), the inhibition was -18.3%.

In the case of `CC1CCc2c(nc3nc[nH]n3c2=O)C1` (stereo unspecified), the inhibition stood at 14.7%.

Take `Cc1nc2nc3c(c(=O)n2[nH]1)CCC3`: the inhibition is -0.78%.

With `Cc1cccc(NC(=S)NCC(c2cccnc2)N2CCOCC2)c1C` (stereo unspecified), the inhibition is -1.94%.

For the molecule `CCOc1ccc(N2C(=O)CC(N(CCc3ccc(OC)c(OC)c3)C(=O)/C=C/C(=O)O)C2=O)cc1` (stereo unspecified), the inhibition came out at 16.4%.

As for `COC(=O)c1ccc(N2NC(=O)/C(=C/c3ccc(OC)c(OC)c3)C2=O)cc1`, the inhibition turned out to be 14.3%.

For the molecule `COc1cc(/C=C2/SC(=O)NC2=O)ccc1OC(=O)c1ccco1`, the inhibition was -7.07%.

`COc1ccc(/C=C2/C(=O)N(c3ccccc3)N=C2C)cc1Br`: the inhibition was found to be 1.11%.

Consider `COc1cc(/C=C2/SC(=S)N(C)C2=O)ccc1OC(=O)c1ccco1`, for which the inhibition was 31.5%.

Turning to `COc1cc(/C=C2/C(=O)NN(c3cccc(C)c3)C2=O)cc([N+](=O)[O-])c1O`, the inhibition is 10.2%.

Consider `COc1cc(/C=C2/C(=O)NN(c3ccc(Cl)cc3)C2=O)cc(OC)c1O`, for which the inhibition came to 21.1%.

As for `COc1ccc(/C=C2/C(=O)N(c3ccccc3)N=C2C)cc1OC`, the inhibition came out at 1.07%.

As for `CCOC(=O)COc1ccc(/C=C2/C(=O)NN(c3ccc(F)cc3)C2=O)cc1OC`, the inhibition came out at 79.2%.

As to `CC1CCCN(CCCNC(=O)c2ccc(CS(=O)(=O)c3c(Cl)cccc3Cl)o2)C1` (stereo unspecified), the inhibition came to 0.97%.

Turning to `C/C(=N\NC(=O)c1ccccc1NC(=O)c1ccc(Cl)cc1)c1ccncc1`, the inhibition was 14.5%.

For the molecule `Cn1nc(C(=O)N2CCN(S(=O)(=O)/C=C/c3ccccc3)CC2)c2ccccc2c1=O`, the inhibition worked out at 1.67%.

Turning to `CCC1C2Cn3c(nc4ccccc43)C1N(C)O2` (stereo unspecified), the inhibition is -9.29%.

For `CC1(C)CC(=O)C(C=NCCN2CCN(C(=O)CCl)CC2)=C(O)C1`, the inhibition turned out to be 28.9%.

In the case of `CCOC(=O)c1sc(C)c(C(=O)NCCCN2CCOCC2)c1N`, the inhibition was -1.46%.

`COc1cc(CC(=O)OCC(=O)Nc2ccc(Cl)c(S(=O)(=O)N(C)C)c2)cc(OC)c1OC`: the inhibition was 16.7%.

`Cc1ncc(CO)c(CNc2ccc(Oc3ccccc3)cc2)c1O`: the inhibition turned out to be 41.9%.

With `CCC1CCc2sc(C(=O)NCc3ccccn3)cc2C1` (stereo unspecified), the inhibition came to 75.2%.

Regarding `CC1CCc2sc(C(=O)NNC(=O)c3ccncc3)cc2C1` (stereo unspecified), the inhibition was 71.2%.

`CCC1CCc2sc(C(=O)NNC(=S)NCC3CCCO3)cc2C1` (stereo unspecified): the inhibition turned out to be 23.3%.

`O=C(NCC1CCCO1)c1cc2c(s1)CCCC2` (stereo unspecified): the inhibition is 5.26%.

On to `CCOc1ccc(NC(=O)CCC(=O)NNC(=O)COc2ccc(C)cc2)cc1`, for which the inhibition was -22.8%.

For the molecule `CCOC(=O)c1c(C)[nH]c(C)c1C(=O)CSc1nncs1`, the inhibition is -5.38%.

With `Cc1[nH]ccc(=O)c1OCC(=O)O`, the inhibition is -4.62%.

In the case of `COc1ccc(S(=O)(=O)N2CCN(c3ccc4nnc(-c5ccc(F)cc5)n4n3)CC2)cc1`, the inhibition was determined as 24%.

Take `CNC[C@H]1Oc2c(NS(=O)(=O)c3ccccc3)cccc2C(=O)N([C@H](C)CO)C[C@@H]1C`: the inhibition is -8.41%.

Take `CN(C(=O)CN1C(=O)S/C(=C\c2ccc(F)cc2)C1=O)C1CCS(=O)(=O)C1` (stereo unspecified): the inhibition was -4.74%.

For `COc1ccccc1CNC(=O)COc1ccccc1C`, the inhibition was found to be 10%.

For `Cc1occc1C(=O)N=Nc1c(O)[nH]c2ccc(Br)cc12`, the inhibition is -11.3%.

Take `N=C(N)N=Nc1c(O)[nH]c2ccc(Br)cc12`: the inhibition worked out at 46%.

Consider `O=C(Nc1ccc(Br)c(Br)c1)C1CCCO1` (stereo unspecified), for which the inhibition turned out to be 40.5%.

As to `O=[N+]([O-])c1cc2c(cc1CN1CCN(c3ccc(F)cc3)CC1)OCO2`, the inhibition amounted to 12.8%.

Regarding `Clc1ccc(N2CCN(Cc3ccc(Br)o3)CC2)cc1`, the inhibition amounted to 75.9%.

For the molecule `O=[N+]([O-])c1ccc(N2CCN(c3ccc(F)cc3)CC2)cc1`, the inhibition stood at 24.2%.

For `Clc1ccc(N2CCN(Cc3ccco3)CC2)cc1`, the inhibition stood at 69.8%.

`O=[N+]([O-])c1cccc(-c2ccc(CN3CCN(c4ccccc4)CC3)o2)c1`: the inhibition came out at 36.7%.

For `O=[N+]([O-])c1ccc(CN2CCN(c3ccc([N+](=O)[O-])cc3)CC2)cc1`, the inhibition amounted to 73.8%.

For the molecule `O=[N+]([O-])c1ccc(N2CCN(Cc3ccc(Br)o3)CC2)cc1`, the inhibition came to 78.8%.

`O=[N+]([O-])c1ccccc1-c1ccc(CN2CCN(c3ccccc3)CC2)o1`: the inhibition was 36.3%.

With `Cc1cc(C)cc(NC(=O)Cn2c(=O)oc3cc(S(=O)(=O)N4CC(C)CC(C)C4)ccc32)c1` (stereo unspecified), the inhibition stood at 12.4%.

On to `COc1ccc(N/C(=N\c2nc(C)cc(C)n2)NC(C)=O)cc1OC`, for which the inhibition was -5.13%.

For the molecule `COC(/C=C/Nc1ccc(C)c(C)c1)=C(C#N)C#N`, the inhibition was -13.9%.

With `COc1cccc(CNCC(O)(c2ccc(Cl)cc2)c2ccc(Cl)cc2)c1`, the inhibition was 31.2%.

`Cc1ccc(C(=O)N(Cc2ccccc2)C(C)(C)C)cc1C`: the inhibition worked out at 14%.

`CC(=O)Nc1ccc(NC(=O)CSc2nnc(-c3ccc4c(c3)OCO4)o2)cc1`: the inhibition is 14.8%.

Turning to `CCCC(c1nnnn1CCc1ccccc1)N1CCC(C(N)=O)CC1` (stereo unspecified), the inhibition amounted to 8.84%.

As for `O=C(N/N=C/c1cccnc1)c1cccc(NC(=O)c2ccccc2Cl)c1`, the inhibition was -2.18%.

As to `CCN(C(=O)c1c(-c2ccccc2)noc1C)c1ccccc1`, the inhibition was -7.88%.

Regarding `COc1ccc(CC(=O)Nc2cc(C)on2)cc1OC`, the inhibition is -12.5%.

In the case of `COc1ccc(C(=O)Nc2cc(C(=O)O)cc(C(=O)O)c2)cc1Cl`, the inhibition stood at 1.97%.

With `Cc1sc(NC(=O)C2CC=CCC2C(=O)O)c(C(=O)OC(C)C)c1C` (stereo unspecified), the inhibition stood at 24.5%.

(Values after PubChem BioAssay AID488890 (Southern Research Specialized Biocontainment Screening …, 2010).)
